The list is not random: actives were taken first. Their share in the collection is about 21%.
SARS PLpro yeast: qHTS of Yeast-based Assay for SARS-CoV PLP; S. cerevisiae expressing SARS-CoV PLpro, growth rescue; Potency, µM (highest dose often 32.9 µM), usual class: activators; 330,000 tested, 0.19% active; calls by dose curve; also: nearly all actives have a fitted effect of over 55% in size
NS1 function inh: qHTS Assay for Inhibitors of Influenza NS1 Protein Function; Potency, µM (top dose mostly 46.1 µM); 270,000 tested, 0.4% active; calls by dose curve; also: actives are rising curves; nearly all actives have a fitted effect of over 50% in size
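In this qHTS, NS1 from influenza A is expressed in budding yeast, where it slows growth. Cells are switched from glucose to 2% galactose medium (pH 6.0, -URA), treated with compound, and growth recovery is read at OD600.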
Cycloheximide cs: Cycloheximide Counterscreen for Small Molecule Inhibitors of Shiga Toxin. 300,000 tested, 12% active. cell reporter, cycloheximide protein synthesis inhibition counterscreen. AID 2314, 2010. max response, %; in the data active = max response mostly above about 13%, no sharp cut-off; inactive = mostly below about 14%; also: read at 38.3 µM for the half of the compounds with a filed dose
Pf growth 48h: Primary qHTS for delayed death inhibitors of the malarial parasite plastid, 48 hour incubation | P. falciparum luciferase growth in erythrocytes, 48 h | 310,000 tested, 5.9% active | Potency, µM (top dose mostly 28.7 µM), hits mostly inhibitors | AID 504832, 2011
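Luciferase-expressing parasites in RBCs, 2% Hct / 0.1% parasitemia final; RPMI 1640 + 0.5% Albumax; 37 C, 5% CO2, one generation; luminescence read-out, lower signal = inhibition.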
Pf growth 96h: Primary qHTS for delayed death inhibitors of the malarial parasite plastid, 96 hour incubation; 320,000 tested, 6.9% active; P. falciparum luciferase reporter growth, 96 h; Potency, µM (series often up to 28.7 µM), hits mostly inhibitors
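Two-generation exposure (96 h) targets delayed-death phenotype. Reporter parasites carrying integrated firefly luciferase, in red cells at 2% hematocrit and 0.05% parasitemia final, kept at 37 C, 5% CO2; luminescence loss indicates inhibition.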
Shiga toxin inh: A qHTS for Small Molecule Inhibitors of Shiga Toxin | Vero cells, Shiga toxin protein synthesis inhibition reporter | 290,000 tested, 9.2% active | inhibition, % at 38.7 µM; in the data active = inhibition mostly above about 28%, no sharp cut-off; inactive = mostly below about 43%
Each line names hits and unclear results; the compound was inactive in the other large screens. Unless noted, calls follow the shape of the dose curve; as a rule, active = well fitted inhibition curve with a large enough effect; inconclusive = small, poorly fitted or top-dose-only effect, or another doubt; inactive = no such curve, though single readings can be large or run the other way.

Cc1ccc(C(c2nnnn2C(C)(C)C)N(Cc2ccco2)Cc2cccs2)cc1 (stereo not given)	Pf growth 48h 13µM (no result: Pf growth 96h)
CC[N+]1(C)CC2CCC(C)(C1)C2(C)C (stereo not given)	Pf growth 96h inconclusive
COc1ccccc1C(=O)OCC(=O)Nc1ccc(Cl)cn1	Cycloheximide cs 27 (no result: NS1 function inh)
Fc1ccc(F)c(CNc2ncnc3cc(Cl)ccc23)c1	Pf growth 48h inconclusive, Pf growth 96h inconclusive
COc1cccc(-c2cc(C(=O)NCc3ccco3)no2)c1	Cycloheximide cs 50, Pf growth 96h inconclusive, Shiga toxin inh 86 (no result: Pf growth 48h)
O=C(CSc1nc(-c2ccccc2)nn1C(=O)c1ccccc1)Nc1cccc([N+](=O)[O-])c1	none
O=C1NCCN/C1=C\C(=O)c1ccc(F)cc1	Cycloheximide cs 35, Shiga toxin inh 69
COc1cccc(CN2CC(C(=O)NCCN3CCOC3=O)CCC2=O)c1 (stereo not given)	Pf growth 96h inconclusive
CC1(C)c2ssc(=S)c2-c2ccccc2N1C(=O)CSC1=NCCS1	NS1 function inh inconclusive, Pf growth 48h inconclusive
CC1CCC2(CC1)NC(=O)N(CC(=O)NCCc1ccc(F)cc1)C2=O (stereo not given)	none (no result: NS1 function inh, Cycloheximide cs, Shiga toxin inh)
Cc1cccc(N2C(=O)/C(=C\c3ccc(OC(F)F)cc3)c3ccccc3C2=O)c1	none
O=C(NC1CCS(=O)(=O)C1)c1cccc(Br)c1 (stereo not given)	none (no result: NS1 function inh, Cycloheximide cs, Shiga toxin inh)
N#Cc1c(Nc2ccccc2)sc(C(=O)c2ccccc2)c1N	NS1 function inh inconclusive
CC[C@H](C)[C@H](NC(=O)[C@H](Cc1ccc(O)cc1)NC(=O)[C@@H]1CCCN1C(=O)[C@@H](N)CCCN=C(N)N)C(=O)N[C@@H](CC(C)C)C(=O)O	none (no result: SARS PLpro yeast, NS1 function inh, Pf growth 48h, Pf growth 96h)
COc1cc(N)c(Cl)cc1C(=O)OCC(=O)N1CCCC1	none
CCOC(=O)c1ccc(N2CCCCC2)c(NS(=O)(=O)c2ccc(C)cc2)c1	Pf growth 48h 2.3µM, Pf growth 96h 1µM
CC(=O)n1cc([C@@H]2C=C(C(=O)O)O[C@H](OCc3ccc(CO)cc3)C2)c2ccccc21	none
Cc1cccc(CSc2nnc3c(n2)[nH]c2ccccc23)c1	Pf growth 48h 1.5µM, Pf growth 96h 1.9µM
CCOC(=O)C1=C(c2ccccc2)Nc2nc(C)nn2C1c1cccc(OC)c1OC (stereo not given)	Pf growth 48h 12µM, Pf growth 96h 9.3µM
C[C@H](NC(=O)Cc1cccc2ccccc12)C(=O)N1CCOCC1	none (no result: NS1 function inh, Cycloheximide cs, Pf growth 48h, Pf growth 96h, Shiga toxin inh)
CN=C(NC#N)NCCSCc1csc(N=C(N)N)n1	none (no result: SARS PLpro yeast, NS1 function inh, Cycloheximide cs, Shiga toxin inh)
CC(C)C(c1nnnn1Cc1ccccc1)N(Cc1ccco1)Cc1cccs1 (stereo not given)	Pf growth 48h inconclusive
COCCCNC(=S)NNC(=O)c1ccoc1C	Pf growth 96h inconclusive
Cc1ccc(Cl)c(Cn2cnc3c(cnn3C(C)(C)C)c2=O)c1F	Pf growth 48h inconclusive, Pf growth 96h inconclusive (no result: NS1 function inh, Cycloheximide cs, Shiga toxin inh)
Cc1c(C(=O)c2ccccc2C(=O)O)sc2ccccc12	none
CCC(=O)N/C(=N/c1nc(C)cc(C)n1)Nc1ccc(OC)cc1	Pf growth 96h 14.7µM
CC(/C=C/C=C/c1ccccc1)=N/NC(=O)c1ccc2c(c1)OCCO2	Cycloheximide cs 31, Shiga toxin inh 63
Clc1ccc(-c2nnc3sc(-c4ccc(Br)o4)nn23)cc1	Pf growth 48h inconclusive, Pf growth 96h inconclusive
Cc1[nH]n(C)c(=O)c1C(=O)c1c(-c2ccccc2Cl)noc1C	Pf growth 96h inconclusive
NC(=O)[C@@H]1CCCNC1	none (no result: SARS PLpro yeast, Cycloheximide cs, Pf growth 48h, Pf growth 96h, Shiga toxin inh)
Cc1ccc2nc(-c3ccc(SCC(=O)Nc4ccc5c(c4)OCCO5)nc3)[nH]c2c1	Cycloheximide cs 107, Shiga toxin inh 81
O=S1(=O)NC(=NCCOCCO)c2ccccc21	none
COc1ccc(NC(=O)Nc2nnc(-c3ccco3)s2)cc1	Cycloheximide cs 34, Shiga toxin inh 59
O=C1NC(=Nc2ccc(F)cc2)CS1	Pf growth 96h inconclusive (no result: NS1 function inh)
c1ccc2c(c1)nc(NCC1CCCO1)c1nnnn12 (stereo not given)	Cycloheximide cs 21, Shiga toxin inh 58

Screening data as filed in PubChem.
